Results taken from PubChem BioAssay.
Activity calls are given as the source filed them.

Key:
[1] = tested on: Plasmodium falciparum Sir2 (PF13_0152, Sir2A); assay: Plasmodium falciparum Sir2A binding compounds – biochemical, small-molecule microarray, 635 nm fluorescence, primary screen (AID 1098); details: fluorescence 635 nm, higher = more signal;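 further: score merges spot fluorescence intensity with its signal-to-noise ratio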
[2] = probe aDKK1 binding to arrayed compounds – biochemical, biotinylated probe, 635/667 nm fluorescence, primary screen (AID 1099); details: small-molecule microarray, higher = more signal;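 further: score merges 667nm spot fluorescence with signal to noise across triplicate slides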
[3] = probe aCHRDL2 binding to arrayed compounds – biochemical, biotinylated probe, 635/667 nm fluorescence, primary screen (AID 1100); details: small-molecule microarray, higher = more signal
[4] = change in splice reporter luminescence, either direction, cell-based, HEK293, spliceosome inhibition project, primary screen (AID 1101); details: HEK293 splicing luciferase reporter, 24 h, higher = more signal, called active from +8 up or from −8 down;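 further: HEK293 cells carrying a splicing-competent luciferase reporter gene; test concentration not given here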
[5] = molecular target: Fibroblast growth factor 10 (Homo sapiens) (UniProt O15520); assay: compounds binding fibroblast growth factor 10 – biochemical, small-molecule microarray, 635 nm fluorescence, primary screen (AID 1102); details: FGF10 binding, fluorescence 635 nm, higher = more signal
Fibroblast growth factor 10 (Homo sapiens), sequence (O15520 whole entry, looked up): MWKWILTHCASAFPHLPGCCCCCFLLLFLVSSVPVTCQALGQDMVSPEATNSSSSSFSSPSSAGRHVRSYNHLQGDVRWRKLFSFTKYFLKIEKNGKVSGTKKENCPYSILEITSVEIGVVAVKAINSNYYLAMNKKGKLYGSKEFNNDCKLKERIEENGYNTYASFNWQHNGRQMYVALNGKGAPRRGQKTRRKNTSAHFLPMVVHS

[6] = tested on: glycogen synthase kinase-3 (GSK3A per assay name; protocol says GSK3B); assay: compounds binding glycogen synthase kinase-3 – biochemical, small-molecule microarray, 635 nm fluorescence, GSK3A, primary screen (AID 1103); details: fluorescence 635 nm, higher = more signal; further: the record names both GSK3A and GSK3B
[7] = molecular target: Epidermal growth factor receptor (Homo sapiens) (UniProt P00533); assay: compounds binding epidermal growth factor receptor – biochemical, small-molecule microarray, 635 nm fluorescence, primary screen (AID 1104); details: EGFR binding, higher = more signal;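 further: score merges 667 nm emission intensity with spot signal to noise over triplicate slides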
Epidermal growth factor receptor (Homo sapiens), sequence (P00533 whole entry, looked up): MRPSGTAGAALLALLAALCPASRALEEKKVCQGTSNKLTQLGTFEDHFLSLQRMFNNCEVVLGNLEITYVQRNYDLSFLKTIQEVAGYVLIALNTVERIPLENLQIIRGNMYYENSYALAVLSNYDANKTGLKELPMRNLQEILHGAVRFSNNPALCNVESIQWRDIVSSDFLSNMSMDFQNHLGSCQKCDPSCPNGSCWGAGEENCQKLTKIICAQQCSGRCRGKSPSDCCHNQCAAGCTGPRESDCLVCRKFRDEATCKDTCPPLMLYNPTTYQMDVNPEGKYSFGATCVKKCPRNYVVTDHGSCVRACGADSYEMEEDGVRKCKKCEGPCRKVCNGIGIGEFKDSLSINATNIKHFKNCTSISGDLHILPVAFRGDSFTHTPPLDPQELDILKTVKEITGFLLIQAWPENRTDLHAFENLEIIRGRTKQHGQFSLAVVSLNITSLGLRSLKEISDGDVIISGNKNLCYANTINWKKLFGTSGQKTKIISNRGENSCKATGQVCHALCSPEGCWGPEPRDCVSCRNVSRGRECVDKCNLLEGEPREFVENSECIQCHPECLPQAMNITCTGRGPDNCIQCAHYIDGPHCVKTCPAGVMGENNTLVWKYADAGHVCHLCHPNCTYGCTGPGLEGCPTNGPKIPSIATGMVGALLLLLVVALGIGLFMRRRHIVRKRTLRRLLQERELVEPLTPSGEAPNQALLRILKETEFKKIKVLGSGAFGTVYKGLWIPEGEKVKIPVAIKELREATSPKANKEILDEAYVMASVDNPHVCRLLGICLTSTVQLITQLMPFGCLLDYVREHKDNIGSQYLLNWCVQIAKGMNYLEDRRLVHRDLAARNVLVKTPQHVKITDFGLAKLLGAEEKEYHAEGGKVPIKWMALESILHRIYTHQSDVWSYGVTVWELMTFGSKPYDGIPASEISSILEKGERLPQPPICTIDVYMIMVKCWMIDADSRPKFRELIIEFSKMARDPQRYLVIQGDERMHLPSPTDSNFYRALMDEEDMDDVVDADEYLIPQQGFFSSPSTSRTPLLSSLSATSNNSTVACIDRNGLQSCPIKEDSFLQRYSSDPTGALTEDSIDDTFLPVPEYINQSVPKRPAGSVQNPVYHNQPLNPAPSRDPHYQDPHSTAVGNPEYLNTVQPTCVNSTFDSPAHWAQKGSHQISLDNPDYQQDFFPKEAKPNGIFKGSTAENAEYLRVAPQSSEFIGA

[8] = molecular target: Follistatin-related protein 3 (Homo sapiens) (UniProt O95633); assay: compounds binding follistatin-related protein 3 – biochemical, small-molecule microarray, 635 nm fluorescence, primary screen (AID 1105); details: FSTL3 binding, higher = more signal;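 further: score merges emission near 667 nm and signal to noise per printed spot across three slides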
Follistatin-related protein 3 (Homo sapiens), sequence (O95633 whole entry, looked up): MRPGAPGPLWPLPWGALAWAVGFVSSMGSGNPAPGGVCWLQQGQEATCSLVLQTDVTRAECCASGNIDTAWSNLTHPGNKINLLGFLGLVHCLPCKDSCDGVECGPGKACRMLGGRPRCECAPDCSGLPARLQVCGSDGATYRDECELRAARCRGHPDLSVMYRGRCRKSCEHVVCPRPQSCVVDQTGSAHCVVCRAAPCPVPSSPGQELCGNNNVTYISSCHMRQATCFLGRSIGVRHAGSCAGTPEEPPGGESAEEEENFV

[9] = molecular target: Dickkopf-related protein 1 (Homo sapiens) (UniProt O94907); assay: small molecules binding DKK1 protein – biochemical, small-molecule microarray, 635 nm fluorescence scan, primary screen (AID 1106); details: higher = more signal;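 further: score merges emission near 667 nm with signal to noise over three replicate slides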
Dickkopf-related protein 1 (Homo sapiens), sequence (O94907 whole entry, looked up): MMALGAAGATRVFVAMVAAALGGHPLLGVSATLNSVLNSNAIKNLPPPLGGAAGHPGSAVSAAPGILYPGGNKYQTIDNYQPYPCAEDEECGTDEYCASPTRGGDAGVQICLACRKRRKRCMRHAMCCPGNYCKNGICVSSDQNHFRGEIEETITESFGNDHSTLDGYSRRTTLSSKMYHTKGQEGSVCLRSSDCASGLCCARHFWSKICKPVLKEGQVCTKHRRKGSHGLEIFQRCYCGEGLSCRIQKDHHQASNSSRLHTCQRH

[10] = tested on: Inhibin beta A chain (activin A); assay: small molecules binding activin A – biochemical, small-molecule microarray, 635 nm fluorescence scan, primary screen (AID 1107); details: INHBA, higher = more signal;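 further: mouse activin A protein probed at 4.33 µg/mL on printed slides; score merges bound-protein fluorescence near 667 nm with spot signal-to-noise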
[11] = tested on: Human papillomavirus type 1a protein E7 (residues 44-93); assay: small molecules binding HPV E7 44-93 – biochemical, small-molecule microarray, residues 44-93, 635 nm fluorescence, primary screen (AID 1108); details: fluorescence 635 nm, higher = more signal;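 further: E7 fragment applied at 1 µg/mL in TBST for 1 h at 4 C; score combines spot fluorescence with its signal to noise ratio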
[12] = hepatitis C replication reporter changes, two-sided – Huh7 cells, luciferase reporter, HCV replication inhibitor project, primary screen (AID 1109); details: Huh7 HCV replicon luciferase reporter, 48 h; higher = more signal;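 further: huh7 hepatoma cells harbouring a luciferase neomycin HCV replicon reporter; luciferase luminescence as measure of HCV replicon replication; test concentration not given here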
[13] = molecular target: Left-right determination factor 2 (Homo sapiens) (UniProt O00292); assay: small molecules binding LEFTY2 protein – biochemical, small-molecule microarray, 635 nm fluorescence scan, primary screen (AID 1110); details: higher = more signal
Left-right determination factor 2 (Homo sapiens), sequence (O00292 whole entry, looked up): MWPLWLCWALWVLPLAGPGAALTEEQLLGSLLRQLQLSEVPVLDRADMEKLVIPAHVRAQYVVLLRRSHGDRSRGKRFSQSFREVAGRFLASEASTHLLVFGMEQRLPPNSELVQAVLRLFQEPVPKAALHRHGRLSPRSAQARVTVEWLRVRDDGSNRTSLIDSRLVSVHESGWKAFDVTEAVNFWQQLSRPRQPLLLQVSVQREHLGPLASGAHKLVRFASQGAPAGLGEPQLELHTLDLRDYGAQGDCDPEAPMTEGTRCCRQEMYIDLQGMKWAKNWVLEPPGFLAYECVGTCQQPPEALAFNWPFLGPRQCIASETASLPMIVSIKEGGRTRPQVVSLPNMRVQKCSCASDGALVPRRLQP

[14] = molecular target: Calmodulin-1 (Homo sapiens) (UniProt P0DP23); assay: small molecules binding calmodulin-1 with EGTA – biochemical, small-molecule microarray, Cy5-labelled CALM1, profiling panel (AID 1111); details: Cy5-CALM1 binding fluorescence, higher = more signal;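 further: labelled calmodulin applied in Tris saline Tween buffer holding calcium plus EGTA and DTT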
[15] = molecular target: Calmodulin-1 (Homo sapiens) (UniProt P0DP23); assay: small molecules binding Ca-loaded calmodulin-1 – biochemical, small-molecule microarray, Cy5-labelled CALM1, plus calcium, artefact control for SMM control-protein annotation, profiling panel (AID 1112); details: Cy5-CALM1 binding fluorescence, higher = more signal;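 further: score merges spot fluorescence with signal to noise from triplicate slides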
[16] = probe aWnt5a binding to arrayed compounds – biochemical, biotinylated probe, 635/667 nm fluorescence, primary screen (AID 1113); details: small-molecule microarray, higher = more signal;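 further: score merges 667 nm fluorescence intensity with signal-to-noise per printed feature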
[17] = probe aShh binding to arrayed compounds – biochemical, biotinylated probe, 635/667 nm fluorescence, primary screen (AID 1114); details: small-molecule microarray, higher = more signal;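 further: probe is biotin-labelled aShh protein from a stem cell growth factor screen; measures binding of labelled protein to compounds printed on the slide; score merges feature fluorescence at 667 nm with signal-to-noise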
[18] = probe aNog binding to arrayed compounds – biochemical, biotinylated probe, 635/667 nm fluorescence, primary screen (AID 1115); details: small-molecule microarray, higher = more signal;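 further: probe is biotinylated aNog protein used at 0.15 µg/mL for 1 h at 4 C; z-score combines 667 nm fluorescence of each spot with its signal to noise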
[19] = molecular target: Torsin-1A-interacting protein 1 (Homo sapiens) (UniProt Q5JTV8); assay: compound microarray binding of lysate hLAP1 – cell lysate, small-molecule microarray, COS7 lysate, 635/667 nm fluorescence, primary screen (AID 1116); details: 635 nm fluorescence, higher = more signal
Torsin-1A-interacting protein 1 (Homo sapiens), sequence (Q5JTV8 whole entry, looked up): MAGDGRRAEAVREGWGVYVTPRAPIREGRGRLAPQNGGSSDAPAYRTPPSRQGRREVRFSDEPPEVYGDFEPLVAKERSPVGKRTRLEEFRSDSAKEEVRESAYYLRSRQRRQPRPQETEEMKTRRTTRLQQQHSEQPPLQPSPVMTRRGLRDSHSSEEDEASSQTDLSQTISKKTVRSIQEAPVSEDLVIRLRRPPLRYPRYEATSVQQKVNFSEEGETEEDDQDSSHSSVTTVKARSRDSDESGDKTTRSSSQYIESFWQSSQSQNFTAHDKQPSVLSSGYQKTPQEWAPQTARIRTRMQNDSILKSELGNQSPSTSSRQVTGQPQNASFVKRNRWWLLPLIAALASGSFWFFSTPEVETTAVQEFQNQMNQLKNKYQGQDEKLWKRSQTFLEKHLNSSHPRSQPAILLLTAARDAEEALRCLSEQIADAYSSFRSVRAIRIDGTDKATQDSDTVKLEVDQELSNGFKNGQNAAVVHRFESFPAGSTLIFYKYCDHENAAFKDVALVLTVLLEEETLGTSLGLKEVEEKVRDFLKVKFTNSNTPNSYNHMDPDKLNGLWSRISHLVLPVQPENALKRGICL

[20] = molecular target: Alpha-bungarotoxin (Bungarus multicinctus) (UniProt P60615); assay: compounds binding labelled alpha-BTX control protein – biochemical, small-molecule microarray, Alexa647 label, 635/667 nm fluorescence, artefact control for SMM control protein annotation, profiling panel (AID 1117); details: alpha-BTX-A647 binding fluorescence, higher = more signal
Alpha-bungarotoxin (Bungarus multicinctus), sequence (P60615 whole entry, looked up): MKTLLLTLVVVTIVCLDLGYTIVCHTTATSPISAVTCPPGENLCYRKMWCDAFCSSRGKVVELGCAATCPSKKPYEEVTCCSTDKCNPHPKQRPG

SMILES | composite z-score [1] | composite z-score [2] | composite z-score [3] | z-score [4] | composite z-score [5] | composite z-score [6] | composite z-score [7] | composite z-score [8] | composite z-score [9] | composite z-score [10] | composite z-score [11] | z-score [12] | composite z-score [13] | composite z-score [14] | composite z-score [15] | composite z-score [16] | composite z-score [17] | composite z-score [18] | composite z-score [19] | composite z-score [20]
[N-]=[N+]=NCc1ccccc1C[C@]1(C(=O)N2CCOCC2)N=C(c2ccc(OCCCO)cc2)O[C@H]1c1ccccc1N=[N+]=[N-] | 1 | 0.873 | 0.93 | -0.928 (inactive) | 1.31 | 1.33 | 0.466 | 1.37 | 0.234 | 0.878 | 1.44 | -2.21 | 0.536 | 1.14 | 0.792 | 0.0873 | 0.385 | 0.49 | 1.73 | 1.14
C=CCOC(=O)[C@@H]1[C@H]2C(=O)O[C@H](c3ccccc3)[C@H](c3ccccc3)N2[C@H](c2ccc(OCCOC(=O)[C@@H]3C[C@@H]4C(=O)N5CCC[C@H]5C(=O)N4[C@@H]3c3ccc(O)cc3)cc2)[C@@]12C(=O)Nc1ccc(I)cc12 | 0.544 | -0.627 | -0.257 | -1.98 (inactive) | 0.624 | 1.3 | 0.555 | 0.913 | 0.794 | -0.495 | 1.33 | -0.64 | 0.761 | 2.06 | 0.481 | -0.145 | -0.0793 | -0.331 | 1.4 | 0.327
C[C@]1(C(=O)NC2CC2)c2ccccc2C(=O)N(Cc2cc(C(F)(F)F)cc(C(F)(F)F)c2)[C@H]1c1ccc(CO)cc1 | 1.56 | 0.757 | 0.298 | -0.402 (inactive) | 0.711 | 0.948 | 0.279 | 0.865 | 0.585 | 0.592 | 1.29 | -0.106 | 0.122 | 0.224 | 0.114 | -0.0478 | -0.276 | 0.467 | 0.207 | 1.48
CCCCC(O)C1C=CC2C(=O)N(c3ccccc3)C(=O)C2N1Nc1ccccc1F (stereo not given) | 1.24 | 1.4 | 1.17 | 0.826 (inactive) | 0.857 | 0.827 | -0.374 | 0.443 | -0.683 | 0.834 | 0.392 | -0.472 | 0.22 | 1.48 | -0.124 | 0.241 | 0.261 | 1.87 | 1.21 | 3.13
O=C(NCC(F)(F)F)[C@@H]1c2ccccc2C(=O)N(C2CCCCC2)[C@H]1c1ccc(CO)cc1 | 1.56 | 0.121 | 0.528 | 0.283 (inactive) | 0.0573 | -0.0294 | -0.759 | 0.177 | -0.783 | -0.0906 | 0.268 | -1.7 | -0.382 | 0.218 | -0.403 | -0.172 | -0.138 | -0.342 | -0.257 | 1.43
[N-]=[N+]=NCc1ccccc1C[C@]1(C(=O)NCC(O)CO)N=C(c2ccc(OCCCO)cc2)O[C@H]1c1ccccc1 (stereo not given in full) | -0.338 | 1.04 | 0.889 | 0.321 (inactive) | -0.337 | -0.836 | -0.886 | -0.689 | -1.37 | 0.51 | 0.722 | -1.82 | -1.84 | 1.51 | 1.24 | -0.0405 | -0.0211 | 1.06 | 0.846 | 0.19
NCCCCCNC(=O)[C@@H]1C[C@@H]2C(=O)N[C@@H](Cc3ccccc3)C(=O)N2[C@@H]1c1cccc(OCCO)c1 | 1.14 | 0.53 | 0.359 | -0.0581 (inactive) | 0.519 | 0.232 | -0.235 | -0.374 | 0.378 | 0.619 | 0.762 | -0.988 | -0.178 | 0.429 | 0.791 | 0.404 | -0.0652 | 0.0256 | 0.362 | 1.69
CCOC(=O)C[C@H]1[C@H](OC(=O)Cc2ccc3c(c2)OCO3)[C@@H](NC(=O)c2ccc(-c3ccccc3)cc2)c2cc(OCCCO)ccc2N1C(=O)c1ccc2ccccc2n1 | -0.0119 | -0.319 | -0.486 | -2.82 (inactive) | 0.556 | 0.28 | 0.468 | 0.321 | 0.434 | -0.0169 | 0.226 | -1.37 | 0.445 | 0.284 | -0.788 | -0.0828 | -0.146 | -0.261 | 0.142 | 0.0797
CC(C)C(CO)N1C(=O)[C@@H]2[C@H]3C(=O)OCC=C[C@H]3OC23C=CCN(C(C)C)C(=O)[C@@H]13 (stereo not given in full) | -0.542 | -0.202 | -0.25 | 0.181 (inactive) | -0.321 | 0.269 | 0.0755 | 0.354 | 0.254 | 0.756 | -0.432 | 1.07 | -0.0108 | -0.531 | -1.11 | -0.2 | -0.223 | -0.0926 | -0.262 | -0.557
N#Cc1ccc(NN2C(C(O)c3c(F)cccc3Cl)C=CC3C(=O)N(c4ccccc4)C(=O)C32)cc1 (stereo not given) | 1.08 | 1.42 | 1.19 | 0.615 (inactive) | 0.922 | 0.943 | 0.143 | 1.12 | 0.125 | 0.5 | 1.47 | -0.57 | 0.21 | 2.51 | 1.07 | 0.0724 | -0.195 | 1.65 | 2.65 | 1.59
O=C1O[C@H](c2ccccc2)[C@H](c2ccccc2)N2[C@H]1[C@@H](C(=O)O)[C@]1(C(=O)Nc3ccc(C#CCCO)cc31)[C@H]2c1ccc(O)cc1 | 0.218 | 1.13 | 1.14 | -0.765 (inactive) | -0.378 | -0.222 | -0.289 | -0.321 | -0.572 | 1.18 | -0.038 | 0.101 | -0.603 | 0.415 | 0.869 | 0.0044 | -0.0324 | 1.08 | 0.846 | 0.0639
